# Bioassay records (PubChem)
# GALC G270D act: raises human GALC G270D mutant activity in cells | P54803 | 145M-Twi-hGALC-G270D cells (Twitcher mouse brain line with human GALC G270D), HMU-beta-Gal fluorescence, 48 h | Potency, µM (highest dose often 57.5 µM), actives largely listed as activators | 45,000 compounds, 0.1% hits; also: potency is read from the fitted curve at half-maximal effect; 0% is about no effect; nearly all actives have a fitted effect of over 65% in size
#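 Fluorescence readout: HMU-β-gal cleavage by mutant GALC (0.1 mM final, citrate/phosphate pH 5.2 with 1 mg/mL taurocholate), stopped with carbonate/bicarbonate plus Triton X-100. Cells: murine Twitcher 145M-Twi expressing human G270D GALC; qHTS for activators.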
# DRV1 agonist: activates human resolvin D1 receptor GPR32; O75388; CHO-K1 GPR32 beta-arrestin PathHunter luminescence, 90 min; zero percent set by DMSO-only wells; activation, % at 76.9 µM; 48,000 compounds, 2.5% hits; AID 1346428;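 active = activation of at least 60% and not above a set upper limit, about 1 call in 100 departs from these limits; inconclusive = activation of 40% to 60%, or above that upper limit; inactive = activation under 40%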; also: 0% is about no effect
#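 GPR32 activation in stably transfected CHO-K1 cells, detected as beta-arrestin recruitment by enzyme-fragment complementation. Compound exposure: 90 min, 37 °C.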
# FH mod: Identification of activators of human fumarate hydratase by quantitative high-throughput screening. 54,000 compounds, 0.22% hits. FH coupled MDH/diaphorase resazurin fluorescence, 15 min. Potency, µM (top dose mostly 79.9 µM), for the others: top-dose activity change, negative = inhibition, hits mostly inhibitors. Fumarate hydratase, mitochondrial (Homo sapiens), P07954; also: potency is read from the fitted curve at half-maximal effect; % is scaled to controls: 0 for no effect and ±100 for the full control effect; the screen sought activators but most active calls are inhibition curves; nearly all actives have a fitted effect of over 45% in size
# HTT-AS act: HTT-AS promoter activation; AID 1508624; HEK293 HTT-AS promoter firefly luciferase reporter, 24 h; response scale: percent change from vehicle, -100% = no light; Potency, µM (doses to about 57.5 µM), inactives show top-dose activity change, positive = activation, hits mostly activators; 48,000 compounds, 0.24% hits; also: potency is read from the fitted curve at half-maximal effect; nearly all actives have a fitted effect of over 55% in size
#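 Quantitative HTS used concentration series of up to 57.5 uM final on HEK293 luciferase reporter cells, 24 h at 37 degrees C. Readout was Dual-Glo firefly luminescence.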
# B2AR arrestin ag: beta-arrestin recruitment by human beta2-adrenergic receptor ligands. P07550. HTLA Tango cells, beta-arrestin recruitment, luciferase luminescence, 18 h. Potency, µM (titrated, usually from 46.1 µM), actives largely listed as activators. 44,000 tested, under 10 active. AID 1347077;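 also: potency is read from the fitted curve at half-maximal effect; 0% = DMSO and full agonism = EC100 isoproterenol or metaproterenol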
# Target sequence (P07550 whole entry, looked up): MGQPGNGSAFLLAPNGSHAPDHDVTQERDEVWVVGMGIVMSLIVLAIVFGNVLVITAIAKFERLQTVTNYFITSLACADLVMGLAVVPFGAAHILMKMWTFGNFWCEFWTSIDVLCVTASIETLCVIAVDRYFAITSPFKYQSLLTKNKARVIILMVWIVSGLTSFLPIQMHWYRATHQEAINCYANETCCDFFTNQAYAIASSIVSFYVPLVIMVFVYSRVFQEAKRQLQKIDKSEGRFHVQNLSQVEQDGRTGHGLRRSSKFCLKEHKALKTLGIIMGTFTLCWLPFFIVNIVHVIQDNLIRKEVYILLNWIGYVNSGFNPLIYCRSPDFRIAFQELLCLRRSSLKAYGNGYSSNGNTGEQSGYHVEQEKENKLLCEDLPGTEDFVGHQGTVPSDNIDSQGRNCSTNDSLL
#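 Tango cell line, 1% FBS DMEM; cpd titration up to 46 microM; 18 hr, 37 degrees C, 5% CO2. Luciferin/ATP substrate mix added, 15 min RT, luminescence. %Activity, CRC fitting, curve-class categorization.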
# HTT promoter inh: HTT promoter inhibition; HEK293 HTT promoter firefly luciferase reporter, 24 h; Potency, µM (highest dose often 57.5 µM), for inactives: top-dose activity change, negative = inhibition, usual class: inhibitors; 48,000 compounds, 0.93% hits; also: potency is read from the fitted curve at half-maximal effect; nearly all actives have a fitted effect of over 50% in size
#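 HEK293 luciferase promoter-reporter cells (2,500/well) plated 24 h, then compounds added at up to 57.5 uM final for 24 h at 37 °C. Firefly luminescence by Dual-Glo, normalized to vehicle (0%) and zero RLU (-100%).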
# Starred values were filed as active, the others as inactive; i = inactive; ? = inconclusive; nt = no result shown; ! = not active in a repeat; [ ] = remark or other dose. In the library only some 3.7% were active in any assay of this set; here they are far more common. Unless noted, calls follow the shape of the dose curve; as a rule, active = well fitted curve in the direction sought with a large enough effect; inconclusive = small, poorly fitted or top-dose-only effect, or another doubt; inactive = no such curve, though single readings can be large; an effect the other way counts as inactive or inconclusive.
SMILES,GALC G270D act,DRV1 agonist,FH mod,HTT-AS act,B2AR arrestin ag,HTT promoter inh
O=C(c1ccc(OC(F)F)c(C#Cc2ccccn2)c1)N1Cc2cccnc2C1,nt,nt,5%,nt,nt,nt
COC(=O)c1cc(Nc2nc3ccccc3nc2NS(=O)(=O)c2ccc(C)cc2)ccc1Cl,i,99*,?,20%,i,21%
C/C=C(\C)C(=O)OC[C@H]1O[C@H](O[C@H]2O[C@H](CO)[C@@H](OC(=O)/C(C)=C/C)[C@H](O)[C@H]2O[C@@H]2O[C@H](CO)[C@@H](O)[C@H](O)[C@H]2O)[C@H](O[C@@H]2O[C@H](CO)[C@@H](O)[C@H](O)[C@H]2O)[C@@H](O)[C@@H]1O,nt,nt,1%[20.6 µM],nt,nt,nt
O=C(NCCCc1ccccc1)c1cccc(-c2cc(O)c3ncccc3c2)c1,nt,nt,5%,nt,nt,nt
CC(=O)OC1C(OC(=O)c2ccccc2)C2C(C)(C)CC(=O)CC2(C)C23CCC(C)(C2)C(O)CC13 (stereo unspecified),nt,nt,-10%[53.3 µM],nt,nt,nt
CCC1(O)CC2c3cc(OC)c(OC)cc3CCN2CC1CC(C)C (stereo unspecified),nt,nt,6%,nt,nt,nt
Cc1cc(C)c2c(CC(=O)Nc3nnc(C(C)C)s3)coc2c1,i,65*,-5%,-11%,i,3%
CC(C)CC(=O)OC[C@H]1O[C@@](COC(=O)CC(C)C)(O[C@H]2O[C@H](CO)[C@@H](O)[C@H](O)[C@H]2O)[C@@H](OC(=O)CC(C)C)[C@@H]1OC(=O)CC(C)C,nt,nt,-3%[20.6 µM],nt,nt,nt
O=C(Nc1cccc(F)c1)C1CCN(S(=O)(=O)c2ccc3[nH]c4c(c3c2)CCCCC4)CC1,i,9,-23%,-42%,i,25µM*
COc1ccc(CCNC(=O)CCc2c(C)nc3cc(-c4ccc(Cl)cc4)nn3c2C)c(OC)c1,i,1,1%,-74%,i,2µM*
COc1ccccc1-c1cc(C(F)(F)F)nc(S(=O)(=O)CCCC(=O)Nc2cc(OC)c(OC)c(OC)c2)n1,i,81*,0%,-27%,i,-7%
CC(C)(O)C1CC=C(C(=O)OCC2OC(Oc3c(O)cc(C(=O)O)cc3O)C(O)C(O)C2O)CC1 (stereo unspecified),nt,nt,-1%[53.3 µM],nt,nt,nt
Cc1cc(-c2ccc(C)c(S(=O)(=O)N3CCOc4ccc(Cl)cc43)c2)on1,i,-2,-41%,-35%,i,28µM*
CC(O)/C=C/C1(O)C(C)C(O)C(O[C@@H]2O[C@H](CO)[C@@H](O)[C@H](O)[C@H]2O)CC1(C)C (stereo partly specified),nt,nt,1%[53.3 µM],nt,nt,nt
Cc1cccc(N2CCN(C(=O)C3CCN(S(=O)(=O)c4c(C)noc4C)CC3)CC2)c1C,i,1,-7%,-38%,i,14µM*
O=C(NC1CCCC1)c1c[nH]c2ccc(S(=O)(=O)Nc3cccc(C(F)(F)F)c3)cc2c1=O,i,82*,?,-44%,i,?
Cc1cccc(C(=O)NCCc2nc3ccccc3n2Cc2ccc(Cl)cc2)c1,i,17,-24%,-34%,i,-12%
CC1CC(=O)C2=C(O1)OC1(C)CCC3C(C)(C)C=CC(=O)C3(C)C1C2 (stereo unspecified),nt,nt,-10%[53.3 µM],nt,nt,nt
COC(=O)c1ccc(NC(=O)CSc2nc3ccc(OC)cc3[nH]2)cc1,i,48,-13%,?,i,0%
Oc1cccc(Nc2ncnc3sc4c(c23)CCCC4)c1,i,66*,7%,-35%,i,-26%
CC(=O)O[C@]1(C(C)=O)CC[C@H]2[C@@H]3C[C@H](C)C4=CC(=O)C=C[C@]4(C)[C@@]3(F)[C@@H](O)C[C@@]21C,nt,nt,-2%,nt,nt,nt
Cc1ccc(CSc2nc3ccc(NC(=O)COc4ccc(F)cc4)cc3s2)cc1,i,88*,2%,-4%,i,-3%
CCOC(=O)C1=C(CN2CCN(c3ccc(C)cc3C)CC2)NC(=O)NC1c1ccc(OC)cc1 (stereo unspecified),i,-36,?,-37%,i,28µM*
O[C@@H](CNC[C@H](O)[C@H]1CCc2cc(F)ccc2O1)[C@@H]1CCc2cc(F)ccc2O1,i,62*,-3%[53.3 µM],-18%,nt,-20%
CCC(C)C(=O)Oc1cc(C)ccc1C1(COC(=O)C(C)C)CO1 (stereo unspecified),nt,nt,5%[53.3 µM],nt,nt,nt
